34 compounds from PubChem BioAssay (NCATS) can be followed below.

For experiment [1], the system named is Zika virus NS2B-NS3 protease. The experiment is described as follows: Primary screen GU AMC qHTS for Zika virus inhibitors (AID 1347154). Further: nearly all actives have a fitted effect of over 70% in size. The procedure, abridged:
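Unlinked Zika NS2B hydrophilic domain/NS3 protease domain noncovalent complex (25 nM final) in 10 mM Tris-HCl pH 8.0, 0.01% Tween 20, with AMC peptide substrate. Fluorescence (ex 340, em 450 nm) change over 15 min, room temperature; percent inhibition fitted to 4-parameter Hill equation.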

The nature of experiment [2]: qHTS to identify inhibitors of the type 1 interferon - major histocompatibility complex class I in skeletal muscle: primary screen against the NCATS Pharmaceutical Collection (AID 1347407).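 Further: luminescence of HiBiT knocked into endogenous HLA-B as interferon-induced MHC class I level.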 Further: potency means the concentration at half of the fitted maximal effect. The procedure, abridged: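 HLA-B HiBiT myoblasts, dexamethasone-free growth medium + 4 ng/ml IFN-b; compounds pinned 1 h after seeding, […] from 46 uM; 24 h, 37 C, 5% CO2; lytic HiBiT detection, 10 min RT, luminescence.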

The test system of experiment [3] is Zika virus NS2B-NS3 protease (unlinked complex). The experiment is described as follows: Primary screen GU Rhodamine qHTS for Zika virus inhibitors: Unlinked NS2B-NS3 protease assay (AID 1347159). Further: nearly all actives have a fitted effect of over 60% in size. The method in brief:
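Percent inhibition derives from the 15-min fluorescence change (ex 480, em 540 nm), normalized to no-enzyme and no-inhibitor wells. Reactions contained 25 nM NS2B-NS3 complex and 1.5 microM substrate in 10 mM Tris-HCl pH 8.0.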
On the technique in general: qHTS replaces the single test concentration by a dilution series.

Experiment [4] deals with Zika virus NS2B-NS3 protease (linked construct). Briefly: Primary screen NINDS Rhodamine qHTS for Zika virus inhibitors (AID 1347160). Further: nearly all actives have a fitted effect of over 55% in size. The procedure, abridged: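 In 10 mM Tris-HCl pH 8.0 containing 0.01% Tween 20, linked NS2B-NS3 protease (25 nM final) is exposed to test compounds for 15 min. Cleavage of 1.5 microM Rhodamine110 substrate is tracked by fluorescence over 15 min.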

Experiment [5] concerns the target Lysine-specific demethylase 5B (Homo sapiens) (UniProt Q9UGL1). The experiment is described as follows: Optimization screen for KDM5B Histone Demethylases FDH coupled qHTS against the LOPAC library (AID 1347166). The procedure, abridged:
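KDM5BDeltaAP (200nM final) preincubated 10 min with compound, then 12.5uM H3K4Me3, 25uM a-ketoglutarate, ascorbate, Fe(II), NAD+ and FDH added; 50mM HEPES pH 7.5, 0.01% Tween-20. NADH fluorescence (340/450 nm) change over 30 min, room temperature.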

Inconclusive results are not listed. Calls of active or inactive are those of the source. The call rests on the fitted dose curve; in most records, active means well fitted curve in the direction sought with a large enough effect; inconclusive means small, poorly fitted or top-dose-only effect, or another doubt; inactive means no such curve, though single readings can be large; an effect the other way counts as inactive or inconclusive. Peptide text beside a SMILES is read from it.

Lysine-specific demethylase 5B (Homo sapiens), sequence (Q9UGL1 whole entry, looked up): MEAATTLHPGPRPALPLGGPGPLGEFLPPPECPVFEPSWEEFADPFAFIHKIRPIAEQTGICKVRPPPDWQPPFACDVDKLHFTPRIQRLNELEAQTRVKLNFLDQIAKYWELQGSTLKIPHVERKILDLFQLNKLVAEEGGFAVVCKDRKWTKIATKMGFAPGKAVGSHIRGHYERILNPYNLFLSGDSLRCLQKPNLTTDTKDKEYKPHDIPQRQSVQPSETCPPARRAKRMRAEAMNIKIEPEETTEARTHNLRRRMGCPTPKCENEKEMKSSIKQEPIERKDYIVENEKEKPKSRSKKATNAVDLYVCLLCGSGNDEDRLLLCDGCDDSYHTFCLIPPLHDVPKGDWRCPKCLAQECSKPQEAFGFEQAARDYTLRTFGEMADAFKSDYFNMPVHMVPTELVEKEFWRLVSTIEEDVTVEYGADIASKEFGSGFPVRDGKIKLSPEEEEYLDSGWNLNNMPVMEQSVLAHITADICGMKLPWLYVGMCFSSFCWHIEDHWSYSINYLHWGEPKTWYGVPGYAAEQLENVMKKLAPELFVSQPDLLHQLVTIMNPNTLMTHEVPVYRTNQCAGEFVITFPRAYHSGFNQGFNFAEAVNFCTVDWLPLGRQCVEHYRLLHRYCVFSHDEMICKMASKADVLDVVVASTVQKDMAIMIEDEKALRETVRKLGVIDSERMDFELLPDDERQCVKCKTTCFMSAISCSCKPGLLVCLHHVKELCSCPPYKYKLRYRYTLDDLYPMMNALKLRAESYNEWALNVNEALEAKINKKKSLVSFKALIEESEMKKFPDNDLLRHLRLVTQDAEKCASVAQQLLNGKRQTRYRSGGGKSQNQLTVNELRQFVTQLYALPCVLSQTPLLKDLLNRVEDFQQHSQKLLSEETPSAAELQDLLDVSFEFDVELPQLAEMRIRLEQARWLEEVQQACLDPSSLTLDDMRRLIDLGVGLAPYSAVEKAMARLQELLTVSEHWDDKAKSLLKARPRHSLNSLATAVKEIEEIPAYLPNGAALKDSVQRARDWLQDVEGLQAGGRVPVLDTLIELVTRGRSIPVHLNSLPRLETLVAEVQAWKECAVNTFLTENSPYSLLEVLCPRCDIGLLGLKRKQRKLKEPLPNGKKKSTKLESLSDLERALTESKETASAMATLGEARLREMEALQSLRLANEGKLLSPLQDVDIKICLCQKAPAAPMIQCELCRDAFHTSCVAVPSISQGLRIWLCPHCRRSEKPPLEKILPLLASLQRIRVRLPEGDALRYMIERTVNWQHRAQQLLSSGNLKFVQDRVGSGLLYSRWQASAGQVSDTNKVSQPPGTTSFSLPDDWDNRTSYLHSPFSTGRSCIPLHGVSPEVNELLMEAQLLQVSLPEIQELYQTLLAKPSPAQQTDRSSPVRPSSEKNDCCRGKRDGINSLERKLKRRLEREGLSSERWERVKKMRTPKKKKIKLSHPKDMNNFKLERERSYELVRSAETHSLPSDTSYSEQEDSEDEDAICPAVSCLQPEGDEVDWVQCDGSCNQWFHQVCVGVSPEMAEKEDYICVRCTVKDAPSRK

Turning to `c1ccc2[nH]c(-c3cscn3)nc2c1`, the Potency entry in experiment [1] and in experiment [2] was “inactive” throughout.
On to `O=C(O)CCNC(=O)c1ccc(N=Nc2ccc(O)c(C(=O)O)c2)cc1`, for which the Potency entry in experiment [1] and in experiment [2] was “inactive” each time.
Regarding `COc1cc2c(N3CCN(C(=O)Nc4ccc(OC(C)C)cc4)CC3)ncnc2cc1OCCCN1CCCCC1`, the Potency entry in experiment [1], in experiment [3] and in experiment [4] was “inactive” each time.
Take `COc1c(O)cc2c(c1O)[C@@H]1O[C@H](CO)[C@@H](O)[C@H](O)[C@H]1OC2=O`: the Potency entry in experiment [1] and in experiment [4] was “inactive” each time.
For `CCC[C@@H]1C[C@@H](C(=O)N[C@@H]([C@H]2O[C@H](SC)[C@H](O)[C@@H](O)[C@H]2O)[C@@H](C)O)N(C)C1`, the Potency result in experiment [1] and in experiment [2] was “inactive” throughout.
For the compound `CN(C)CCc1c[nH]c2ccc(Cn3cncn3)cc12`, the Potency result in experiment [1] was “inactive”.
With `Nc1ccc(S(N)(=O)=O)cc1`, the Potency result in experiment [1] and in experiment [2] was “inactive” throughout.
Consider `N=C(N)c1ccc2cc(OC(=O)c3ccc(N=C(N)N)cc3)ccc2c1`, for which the Potency result in experiment [1] and in experiment [2] was “inactive” each time.
With `COc1ccc(C2(C#N)CCC(C(=O)O)CC2)cc1OC1CCCC1` (configuration not stated), the Potency entry in experiment [1], in experiment [3] and in experiment [4] was “inactive” throughout.
For the compound `Cc1ccc(S(=O)(=O)NC(=O)NN2CC3CCCC3C2)cc1` (configuration not stated), the Potency result in experiment [1] and in experiment [2] was “inactive” throughout.
Turning to `O=P(O)(O)C(O)(Cn1ccnc1)P(=O)(O)O`, in experiment [1], the Potency result was “inactive”.
Turning to `OC(CN1CCN(c2cccc(Cl)c2)CC1)C(c1ccccc1)c1ccccc1` (configuration not stated), the Potency entry in experiment [1], in experiment [3] and in experiment [4] was “inactive” in each case. Besides, in experiment [5], the compound was classed as inactive.
As for `CC1Cc2ccccc2N1NC(=O)c1ccc(Cl)c(S(N)(=O)=O)c1` (configuration not stated), the Potency entry in experiment [1] and in experiment [2] was “inactive” each time.
Take `O=C(O)c1cccc(-c2noc(-c3ccccc3F)n2)c1`: the Potency entry in experiment [1], in experiment [3], in experiment [4] and in experiment [2] was “inactive” throughout.
Consider `NC(=O)Cc1cccc(C(=O)c2ccccc2)c1N`, for which the Potency entry in experiment [1] and in experiment [2] was “inactive” throughout.
As for `CC1=C(C(=O)O)N2C(=O)[C@@H](NC(=O)[C@H](N)C3=CCC=CC3)[C@H]2SC1`, the Potency entry in experiment [1] and in experiment [2] was “inactive” throughout.
For `O=C(OC1C[C@H]2CC[C@@H](C1)[N+]21CCCC1)C(O)(c1ccccc1)c1ccccc1` (some centres not stated), the Potency result in experiment [1], in experiment [3], in experiment [4] and in experiment [2] was “inactive” each time.
For `COC(=O)C1=C(C)NC(C)=C(C(=O)OCCCN2CCC(c3ccccc3)(c3ccccc3)CC2)C1c1cccc([N+](=O)[O-])c1` (configuration not stated), in experiment [1], the Potency entry was “inactive”.
`O=c1oc2cc(O)ccc2s1`: in experiment [1], the Potency entry is “inactive”.
Turning to `Cc1nccn1CC1CCc2c(c3ccccc3n2C)C1=O` (configuration not stated), the Potency entry in experiment [1], in experiment [3], in experiment [4] and in experiment [2] was “inactive” in each case.
Turning to `CCCS(=O)c1ccc2nc(NC(=O)OC)[nH]c2c1` (configuration not stated), the Potency entry in experiment [1], in experiment [4] and in experiment [2] was “inactive” in each case.
`CCOC(=O)C1=C[C@@H](OC(CC)CC)[C@H](NC(C)=O)[C@@H](N)C1`: in experiment [1], the Potency result was “inactive”.
Take `O=C(NC(Cc1cc(=O)[nH]c2ccccc12)C(=O)O)c1ccc(Cl)cc1` (configuration not stated): the Potency result in experiment [1] and in experiment [2] was “inactive” each time.
`COc1cc(Nc2c(C#N)cnc3cc(OCCCN4CCN(C)CC4)c(OC)cc23)c(Cl)cc1Cl`: the Potency entry in experiment [1], in experiment [3] and in experiment [4] was “inactive” in each case. Besides, in experiment [2], the Potency was 7.45 µM (active).
On to `COCCCOc1ccnc(CS(=O)c2nc3ccccc3[nH]2)c1C` (configuration not stated), for which the Potency result in experiment [1], in experiment [3], in experiment [4] and in experiment [2] was “inactive” throughout.
As for `C=CCc1cc(OC)c(O)c(C(=O)NCCO)c1`, the Potency entry in experiment [1] and in experiment [2] was “inactive” throughout.
In the case of `CC(C)[N+]1(C)[C@@H]2CC[C@H]1CC(OC(=O)C(CO)c1ccccc1)C2` (some centres not stated), the Potency entry in experiment [1] is “inactive”.
Consider `CCC1=C(C)CN(C(=O)NCCc2ccc(S(=O)(=O)NC(=O)NC3CCC(C)CC3)cc2)C1=O` (configuration not stated), for which the Potency result in experiment [1], in experiment [4] and in experiment [2] was “inactive” in each case.
As for `Cc1cccc(C)c1OCC(=O)N[C@@H](Cc1ccccc1)[C@@H](O)C[C@H](Cc1ccccc1)NC(=O)[C@H](C(C)C)N1CCCNC1=O`, the Potency result in experiment [1] and in experiment [2] was “inactive” each time.
Take `COC(=O)[C@H](Cc1ccccc1)NC(=O)[C@@H](N)CC(=O)O` (H-Asp-Phe-OMe): the Potency entry in experiment [1] and in experiment [2] was “inactive” in each case.
Consider `CC1=C(C)C(=O)C(C(CCCCCC(=O)O)c2ccccc2)=C(C)C1=O` (configuration not stated), for which the Potency result in experiment [1] and in experiment [2] was “inactive” each time.
`CCCCC(CC)COC(=O)C(C#N)=C(c1ccccc1)c1ccccc1` (configuration not stated): the Potency result in experiment [1] and in experiment [2] was “inactive” in each case.
Consider `Cc1nc2n(c(=O)c1CCN1CCC(c3noc4cc(F)ccc34)CC1)CCCC2`, for which the Potency result in experiment [1] and in experiment [2] was “inactive” throughout.
With `Cc1cc(=O)oc2cc(O)ccc12`, in experiment [2], the Potency entry is “inactive”.
